# In publication PMC12820563, “FoxP3 forms a head-to-head dimer in vivo and stabilizes its multimerization on adjacent microsatellites”:
# The full ranking holds about 16,000 sequences; the median of “rpm ratio (pull-down/input)” is about 0.5, and the highest 2% start at about 5.5. The list comes from a sample in which the highest values are over-represented; it also holds similar and randomly drawn sequences.
# Target: T1, MBP-FoxP3dN (Mus musculus, UniProt Q99JB6 188-423)
# T1 sequence: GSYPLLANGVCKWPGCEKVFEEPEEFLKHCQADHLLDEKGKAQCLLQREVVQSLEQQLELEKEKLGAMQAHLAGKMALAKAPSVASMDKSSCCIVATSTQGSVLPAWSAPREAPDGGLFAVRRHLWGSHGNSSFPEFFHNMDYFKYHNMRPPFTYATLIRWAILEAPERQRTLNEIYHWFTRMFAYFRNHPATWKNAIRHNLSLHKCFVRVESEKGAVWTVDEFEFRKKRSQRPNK
# Test: PD-seq (MBP pull-down with sequencing); 20 mM Tris-HCl pH 7.5, 100 mM NaCl, 1.5 mM MgCl2, 0.4 uM protein, 0.1 uM dsDNA library, 30 min, room temperature, amylose pull-down; high values mean tight binding
# Details: protein: recombinant; tags: His6-MBP; chain copies: 2; dsDNA, one strand shown
# Summary of the method: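 The N-terminus-lacking fragment of mouse FoxP3 or FoxP1 carried a His6-MBP tag and was expressed in E. coli. At 0.4 µM it was incubated with 0.1 µM Klenow-filled degenerate double-stranded DNA library for 30 min at room temperature in Tris pH 7.5 buffer with NaCl and MgCl2, and complexes were caught on amylose resin, washed three times, released with proteinase K, PCR-barcoded and Illumina-sequenced. Binding is reads-per-million enrichment of pull-down over input with replicates pooled.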
row,Sequence,binding signal
1,GATGATTGTTCTCCCAGCTGATGAATTAGTGCGATCGAGTAAACAAATTTTCCTAATCTTTCTGTTCAAGCGCCATCTAC,0.851 RPM ratio (pull-down/input)
2,GATGATTGTTCTCCCAGCTGATGAATTCTGTGCATCGAGTAAACAAATTTTCCTAATCTTTCTGTTCAAGCGCCATCTAC,1.52 RPM ratio (pull-down/input)
3,GATGATTGTTCTCCCAGCTGATGAATTTCAACGATCGAGTAAACAAATTTTCCTAATCTTTCTGTTCAAGCGCCATCTAC,0.284 RPM ratio (pull-down/input)
4,GATGATTGTTCTCCCAGCTGATGAATTTGTTGGTTCGAGTAAACAAATTTTCCTAATCTTTCTGTTCAAGCGCCATCTAC,7.67 RPM ratio (pull-down/input)
5,GATGATTGTTCTCCCAGCTGATGAATTAGTTTTTTCGAGTAAACAAATTTTCCTAATCTTTCTGTTCAAGCGCCATCTAC,3.9 RPM ratio (pull-down/input)
6,GATGATTGTTCTCCCAGCTGATGAATTATTCAACTCGAGTAAACAAATTTTCCTAATCTTTCTGTTCAAGCGCCATCTAC,0.381 RPM ratio (pull-down/input)
7,GATGATTGTTCTCCCAGCTGATGAATTTTTTGACTCGAGTAAACAAATTTTCCTAATCTTTCTGTTCAAGCGCCATCTAC,0.273 RPM ratio (pull-down/input)
8,GATGATTGTTCTCCCAGCTGATGAATTTCTGCACTCGAGTAAACAAATTTTCCTAATCTTTCTGTTCAAGCGCCATCTAC,0.475 RPM ratio (pull-down/input)
9,GATGATTGTTCTCCCAGCTGATGAATTTCTGTAGTCGAGTAAACAAATTTTCCTAATCTTTCTGTTCAAGCGCCATCTAC,0.385 RPM ratio (pull-down/input)
10,GATGATTGTTCTCCCAGCTGATGAATTGTTACGATCGAGTAAACAAATTTTCCTAATCTTTCTGTTCAAGCGCCATCTAC,0.792 RPM ratio (pull-down/input)
11,GATGATTGTTCTCCCAGCTGATGAATTGTGTCCTTCGAGTAAACAAATTTTCCTAATCTTTCTGTTCAAGCGCCATCTAC,1.89 RPM ratio (pull-down/input)
12,GATGATTGTTCTCCCAGCTGATGAATTAGAGATCTCGAGTAAACAAATTTTCCTAATCTTTCTGTTCAAGCGCCATCTAC,0.32 RPM ratio (pull-down/input)
13,GATGATTGTTCTCCCAGCTGATGAATTTTTGGCATCGAGTAAACAAATTTTCCTAATCTTTCTGTTCAAGCGCCATCTAC,0.785 RPM ratio (pull-down/input)
14,GATGATTGTTCTCCCAGCTGATGAATTAAAGTGTTCGAGTAAACAAATTTTCCTAATCTTTCTGTTCAAGCGCCATCTAC,0.592 RPM ratio (pull-down/input)
15,GATGATTGTTCTCCCAGCTGATGAATTAACGCATTCGAGTAAACAAATTTTCCTAATCTTTCTGTTCAAGCGCCATCTAC,6.02 RPM ratio (pull-down/input)
16,GATGATTGTTCTCCCAGCTGATGAATTGTGTGTTTCGAGTAAACAAATTTTCCTAATCTTTCTGTTCAAGCGCCATCTAC,4.97 RPM ratio (pull-down/input)
17,GATGATTGTTCTCCCAGCTGATGAATTTTTGTCATCGAGTAAACAAATTTTCCTAATCTTTCTGTTCAAGCGCCATCTAC,0.666 RPM ratio (pull-down/input)
18,GATGATTGTTCTCCCAGCTGATGAATTGTTTATATCGAGTAAACAAATTTTCCTAATCTTTCTGTTCAAGCGCCATCTAC,5.7 RPM ratio (pull-down/input)

row,Sequence,binding signal
1,GATGATTGTTCTCCCAGCTGATGAATTTTGCGTCTCGAGTAAACAAATTTTCCTAATCTTTCTGTTCAAGCGCCATCTAC,5.4 RPM ratio (pull-down/input)
2,GATGATTGTTCTCCCAGCTGATGAATTCTTAGTTTCGAGTAAACAAATTTTCCTAATCTTTCTGTTCAAGCGCCATCTAC,0.302 RPM ratio (pull-down/input)
3,GATGATTGTTCTCCCAGCTGATGAATTCTTCTGCTCGAGTAAACAAATTTTCCTAATCTTTCTGTTCAAGCGCCATCTAC,0.236 RPM ratio (pull-down/input)
4,GATGATTGTTCTCCCAGCTGATGAATTCAGTATATCGAGTAAACAAATTTTCCTAATCTTTCTGTTCAAGCGCCATCTAC,2.12 RPM ratio (pull-down/input)
5,GATGATTGTTCTCCCAGCTGATGAATTCGGTCATTCGAGTAAACAAATTTTCCTAATCTTTCTGTTCAAGCGCCATCTAC,0.728 RPM ratio (pull-down/input)
6,GATGATTGTTCTCCCAGCTGATGAATTGCCTTTTTCGAGTAAACAAATTTTCCTAATCTTTCTGTTCAAGCGCCATCTAC,1.02 RPM ratio (pull-down/input)
7,GATGATTGTTCTCCCAGCTGATGAATTGCCCATGTCGAGTAAACAAATTTTCCTAATCTTTCTGTTCAAGCGCCATCTAC,0.577 RPM ratio (pull-down/input)
8,GATGATTGTTCTCCCAGCTGATGAATTGTGCTTGTCGAGTAAACAAATTTTCCTAATCTTTCTGTTCAAGCGCCATCTAC,5.16 RPM ratio (pull-down/input)
9,GATGATTGTTCTCCCAGCTGATGAATTTGCCAACTCGAGTAAACAAATTTTCCTAATCTTTCTGTTCAAGCGCCATCTAC,0.47 RPM ratio (pull-down/input)
10,GATGATTGTTCTCCCAGCTGATGAATTACGCAACTCGAGTAAACAAATTTTCCTAATCTTTCTGTTCAAGCGCCATCTAC,6.03 RPM ratio (pull-down/input)
11,GATGATTGTTCTCCCAGCTGATGAATTCAATTTGTCGAGTAAACAAATTTTCCTAATCTTTCTGTTCAAGCGCCATCTAC,2.23 RPM ratio (pull-down/input)
12,GATGATTGTTCTCCCAGCTGATGAATTATCAGAGTCGAGTAAACAAATTTTCCTAATCTTTCTGTTCAAGCGCCATCTAC,0.249 RPM ratio (pull-down/input)
13,GATGATTGTTCTCCCAGCTGATGAATTTGTTGACTCGAGTAAACAAATTTTCCTAATCTTTCTGTTCAAGCGCCATCTAC,7.34 RPM ratio (pull-down/input)
14,GATGATTGTTCTCCCAGCTGATGAATTTTCTTGCTCGAGTAAACAAATTTTCCTAATCTTTCTGTTCAAGCGCCATCTAC,0.298 RPM ratio (pull-down/input)
15,GATGATTGTTCTCCCAGCTGATGAATTGTAAACGTCGAGTAAACAAATTTTCCTAATCTTTCTGTTCAAGCGCCATCTAC,0.874 RPM ratio (pull-down/input)
16,GATGATTGTTCTCCCAGCTGATGAATTGGTCTCTTCGAGTAAACAAATTTTCCTAATCTTTCTGTTCAAGCGCCATCTAC,0.388 RPM ratio (pull-down/input)
17,GATGATTGTTCTCCCAGCTGATGAATTTCGTTATTCGAGTAAACAAATTTTCCTAATCTTTCTGTTCAAGCGCCATCTAC,2.7 RPM ratio (pull-down/input)
